From PubChem BioAssay
SENP8 block-1 – inhibitors of human SENP8 protease. Q96LD8. purified SENP8, Z-RLRGG-aminoluciferin cleavage, luminescence. inhibition, % at 10 µM. 330,000 tested, 1.2% active. AID 2540; in the data active means inhibition above about 50%
SENP7 block – inhibitors of human SENP7 protease; Q9BQF6; recombinant SENP7, Z-RLRGG-aminoluciferin luminescence, 40 min; inhibition, % at 5 µM; 330,000 tested, 1.5% active; AID 434973;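 active means inhibition above about 50% at the single test dose, limit read from the data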;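 further: plate controls were DMSO with enzyme for no effect and no enzyme buffer wells for full effect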
SENP8 block-2 – inhibitors of human SENP8 protease; Q96LD8; recombinant SENP8, Nedd8 substrate fluorescence; inhibition, % at 20 µM; 360,000 tested, 0.64% active; in the data active means inhibition mostly above about 40%, no sharp cut-off; inactive means mostly below about 27%
TRAIL sens C8 – caspase-8 TRAIL sensitization; NB7+C8 cells + TRAIL, ATPlite viability luminescence; inhibition (viability loss, TRAIL sensitization), % at 10 µM; 360,000 tested, 1% active;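 active means compounds causing at least 50% loss of cell viability in the single-dose screen, relative to plate controls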
PPC-1+TRAIL kill – compounds killing PPC-1 cancer cells with TRAIL present (potentiator screen, no TRAIL-free arm); 220,000 tested, 0.41% active; PPC-1 cells + TRAIL, ATPLite viability luminescence; cell killing (% activity), % at 4 µM or 5 µM;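 active means cell killing above 50% in the first pass at 4 µM, then a duplicate retest at 5 µM averaging 50% or more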;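 further: plate controls were cells with TRAIL plus DMSO for no effect and medium-only wells lacking cells for full effect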
SENP6 block – blocks the human protease SENP6; 330,000 tested, 1.8% active; Q9GZR1; inhibition, % at 10 µM; Recombinant SENP6 catalytic domain, aminoluciferin luminescence; AID 2599;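 active means inhibition above about 50% at the single tested dose, limit read from the data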;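 further: plate controls were DMSO wells with enzyme for no effect and DMSO wells lacking enzyme for full effect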
Target sequence (Q9GZR1 628-1112 limits assumed): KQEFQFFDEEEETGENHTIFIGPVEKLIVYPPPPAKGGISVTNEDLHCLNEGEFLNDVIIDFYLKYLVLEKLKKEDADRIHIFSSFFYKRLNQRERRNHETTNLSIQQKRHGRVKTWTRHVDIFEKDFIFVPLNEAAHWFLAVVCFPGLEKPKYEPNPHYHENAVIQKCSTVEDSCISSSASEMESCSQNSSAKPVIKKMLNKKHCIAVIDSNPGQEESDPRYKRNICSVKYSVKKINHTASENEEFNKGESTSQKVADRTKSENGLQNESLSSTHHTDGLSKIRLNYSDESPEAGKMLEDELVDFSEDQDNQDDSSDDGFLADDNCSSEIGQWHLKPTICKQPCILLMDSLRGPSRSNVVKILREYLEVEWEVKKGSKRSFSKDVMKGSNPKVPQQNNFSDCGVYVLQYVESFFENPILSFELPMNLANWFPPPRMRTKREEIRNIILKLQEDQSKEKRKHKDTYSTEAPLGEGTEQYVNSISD
SENP8 confirm – confirmation of human SENP8 protease inhibitors; AID 488912; inhibition, % at 12.5 µM; 6,200 tested, 40% active; shares compounds with SENP7 block; Recombinant SENP8, Z-RLRGG-aminoluciferin luminescence, 60 min;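 active means mean inhibition across replicates above about 50%, limit read from the data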
SENP6 confirm – confirmation of human SENP6 protease inhibitors; shares compounds with SENP7 block; recombinant SENP6, Z-RLRGG-aminoluciferin luminescence; inhibition, % at 12.5 µM; 6,200 tested, 58% active; AID 488915
SENP7 confirm – confirmation of human SENP7 protease inhibitors. recombinant SENP7, Z-RLRGG-aminoluciferin luminescence, 40 min. 6,200 tested, 69% active. inhibition, % at 12.5 µM. shares compounds with SENP7 block
Casp3 select – selectivity test for SENP inhibitors: human caspase-3 inhibition. inhibition, % at 12.5 µM. AID 488918. purified caspase-3, Z-DEVD-aminoluciferin luminescence, 60 min. shares compounds with SENP7 block. 6,200 tested, 60% active;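 active means mean inhibition above about 50%, limit read from the data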;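 further: plate controls were enzyme with DMSO for no effect and wells without caspase-3 for full effect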
Luc interf – counter-screen for SENP inhibitors: luminescence interference; inhibition, % at 12.5 µM; shares compounds with SENP7 block; Pre-incubated SENP8/Z-RLRGG-aminoluciferin, luciferase luminescence interference; 6,200 tested, 39% active;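 active means mean inhibition above about 50% when retested at one dose, limit read from the data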;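 further: plate controls were DMSO wells with completed reaction for no effect and substrate without enzyme for full effect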
* hit, by the source's call; i = inactive; / = no result shown. Sampled rows, rich in hits. Any-hit rate of the full collection: about 3%.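 How the source made its calls, unless noted: active means mean inhibition above about 50% in the one-dose retest (limit read from the data); inactive means the rest.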

SMILES	SENP8 block-1	SENP7 block	SENP8 block-2	TRAIL sens C8	PPC-1+TRAIL kill	SENP6 block	SENP8 confirm	SENP6 confirm	SENP7 confirm	Casp3 select	Luc interf
O=C(Nc1ccc2[nH]c(=S)sc2c1)c1ccccc1	42.1	52.3*	-14.2	5.1	32.4	34.1	65.6*	67.0*	88.5*	83.2*	73.5*
O=C(Oc1ccc2c(c1)OCO2)c1ccc(F)cc1Cl	75.0*	88.3*	8.0	5.4	13.8	91.3*	73.2*	83.7*	97.3*	77.2*	75.0*
COC(=O)C=C1CCC2C3CCC4=CC(=O)CCC4(C)C3C(=O)CC12C (stereo unspecified)	/	/	8.6	-12.6	/	/	/	/	/	/	/
Nc1c(C(=O)Nc2ccc3c(c2)OCCO3)nnn1Cc1ccc(Br)cc1	-7.2	-4.0	10.8	12.2	/	-1.1	/	/	/	/	/
Cc1ccc(CC(C)(O)CC(C)(O)Cc2ccc(C)cc2)cc1 (stereo unspecified)	/	/	-4.1	-20.4	/	/	/	/	/	/	/
O=C(O/N=C/C1=C(Cl)c2ccccc2CC1)c1ccc(F)cc1	-10.6	64.0*	-2.5	0.5	-2.2	-14.9	10.2	12.6	17.0	30.9	1.7
COc1ccc2sc3ccccc3c(=O)c2c1	73.9*	81.3*	i	2.5	8.5	88.0*	46.3	46.7	77.9*	53.3*	27.5
O=C(N/N=C/c1ccc(OC(=O)c2cccs2)cc1)c1cccc(F)c1	2.6	72.4*	17.2	17.2	-4.2	16.4	-9.4	-4.2	-4.3	25.1	4.5
COc1cccc(NC(=O)CN(C)C(=O)c2ccc(Cl)c(S(=O)(=O)N3CCCCCC3)c2)c1	0.6	-12.3	-1.3	8.6	/	-14.1	/	/	/	/	/
Cc1ccc(S(=O)(=O)NCC(=O)OCCOc2cccc(Cl)c2)cc1	-3.0	4.3	13.5	-2.2	/	-11.0	/	/	/	/	/
COc1cccc(NC(=O)CN(C)C(C)C(=O)N2CCCC2)c1 (stereo unspecified)	2.3	-2.0	14.5	-17.1	/	3.3	/	/	/	/	/
COc1ccc(C(=O)Nc2nc3c(s2)Cc2cc(OC)ccc2-3)cc1	89.6*	93.3*	-59.0	7.9	9.9	81.7*	28.6	67.6*	50.3*	18.9	4.2
CCOC(=O)c1c(C)nc2ccc(Cl)cc2c1-c1ccccc1	-5.8	-2.9	4.3	3.1	12.5	3.4	/	/	/	/	/
CC(C)N(C(=O)Nc1ccc2nsnc2c1)C(C)C	97.2*	95.3*	/	/	7.0	98.1*	82.6*	89.0*	74.6*	12.2	8.9
COc1ccc(NC(C)C(=O)N/N=C/c2ccccc2OCc2cccc(Br)c2)cc1 (stereo unspecified)	1.9	92.6*	20.4	7.8	16.3	5.0	-12.8	-6.3	-8.6	7.2	-2.5
Cc1ccccc1N=Nc1c(O)[nH]c2ccccc12	9.1	8.2	-38.4	-8.0	/	3.9	/	/	/	/	/
COc1cccc(NC(=O)/C=C/c2ccc(S(=O)(=O)N3CCOCC3)cc2)c1	-11.7	-16.5	8.8	-0.6	/	-1.7	/	/	/	/	/
CC(C)Cn1cc(C(=O)NCc2cccs2)c2c3ccccc3n(C)c2c1=O	5.0	61.7*	-314.0	16.0	-0.9	2.8	-1.0	-0.4	-5.2	-1.5	-6.0
O=C(/C=C/c1ccc(Cl)c(Cl)c1)N1CCc2ccccc21	-12.4	66.4*	15.3	28.7	-0.4	9.2	-12.6	-8.0	-6.5	8.0	0.6
Cn1cccc1C(=O)OCc1csc(-c2ccccc2)n1	94.1*	99.7*	-7.9	12.6	17.1	88.1*	-5.6	97.5*	102.2*	92.7*	89.1*
